# Results reported in PubChem BioAssay (NCATS).
# A number with no mark means an inactive call. The rule behind the calls is not given here.
# Tested on: HIV-1 nucleocapsid protein NCp7 (binding to TG oligonucleotide)
# Experiment: HIV Nucleocapsid (AID 346);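 note: potency is for inhibitors that block NC binding and lower polarization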
# Conditions: HIV-1 NC / fluorescein-TGTGTGTG probe, fluorescence polarization
# Outline: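 NCp7 100 nM + fluorescein TG4xF 10 nM; Hepes pH 7.5/250mM NaCl/1uM ZnCl2/0.004% PEG 20000; 1 hr RT; FP, 45 s exposure; oligo-only wells as negative control.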
# Potency is the fitted concentration of half-maximal effect.
row,SMILES,Potency
1,c1ccc(CNc2ncnc3ccc(-c4cccnc4)cc23)cc1,> 20 µM
2,N#Cc1ccccc1-c1nc(NCCN2CCOCC2)c2ccccc2n1,> 20 µM
3,Clc1ccccc1-c1nc(Nc2ccncc2)c2ccccc2n1,> 20 µM
4,O=c1c(-c2ccc(Cl)cc2)nc2cnc(N3CCNCC3)nc2n1Cc1cccs1,> 20 µM
5,CN(Cc1ccco1)c1ncncc1-c1cccc(C#N)c1,> 20 µM
6,COc1cccc(-c2nc(N(C)C)c3ccccc3n2)c1,> 20 µM
7,COc1ccc(-n2c(=O)c(-c3cccs3)nc3cnc(N(C)C)nc32)cc1,> 4 µM
8,COCCn1c(=O)c(CCc2ccccc2)nc2cncnc21,> 20 µM
9,COCCNc1ccnc(-c2c(C)noc2C)n1,> 20 µM
10,COc1ccc(-n2c(=O)c(-c3cccs3)nc3cnc(Nc4cccc(OC)c4)nc32)cc1,> 20 µM
11,CCNc1ncc2nc(-c3cn(C)c4ccccc34)c(=O)n(Cc3cccs3)c2n1,> 20 µM
12,O=C(c1cnccn1)N1CCC2(CC1)CCN(C(c1ccccc1)c1ccccc1)CC2,> 20 µM
13,N#Cc1cccc(-c2cncnc2NCc2cccnc2)c1,> 20 µM
14,COc1ccccc1CNc1ncncc1-c1ccoc1,> 20 µM
15,COc1ccc2[nH]cc(CCNc3nc(-c4ccccc4OC)nc4ccccc34)c2c1,> 20 µM
16,COC(=O)N1CCC2(CCCN(Cc3ccccc3OC)C2)CC1,> 20 µM
17,O=C(c1cnccn1)N1CCC2(CCN(Cc3nccs3)CC2)CC1,> 20 µM
18,Cn1cccc1C(=O)N1CCC2(CC1)CN(c1ccncc1)C2,> 20 µM
19,CC(=O)NCCNc1ncnc2ccc(-c3ccccc3C)cc12,> 20 µM
20,CN(Cc1ccco1)c1cc(-c2cccc(NS(C)(=O)=O)c2)ncn1,> 20 µM

row,SMILES,Potency
1,O=C(Oc1ccccc1)N1CCC2(CCCN(c3ccccn3)C2)CC1,> 20 µM
2,COc1ccc(-n2c(=O)cnc3cnc(OC)nc32)cc1,> 20 µM
3,O=C(Nc1cccc(F)c1)N1CCCC2(CCN(C(=O)c3cccc(F)c3)CC2)C1,> 20 µM
4,COc1ccc(NC(=O)N2CCCC3(CCN(S(C)(=O)=O)CC3)C2)cc1,> 20 µM
5,c1ccc(-c2cccc(N3CCC4(CCNCC4)CC3)c2)cc1,> 20 µM
6,c1ccc(-c2cccc(N3CC[C@@]4(CCCNC4)C3)c2)cc1,> 20 µM
7,CN(C)c1ncc2nc(-c3ccccc3)c(=O)n(Cc3ccc(F)cc3)c2n1,> 20 µM
8,c1ccc(Nc2ncnc3ccc(-c4ccoc4)cc23)cc1,> 20 µM
9,CC(=O)NCCNc1ncnc2ccc(-c3ccccc3C(F)(F)F)cc12,> 20 µM
10,COCC(=O)N1CCC2(CC1)CCN(C(=O)Nc1cccc(C#N)c1)CC2,> 20 µM
11,c1csc(CNc2ccnc(-c3ccoc3)n2)c1,> 20 µM
12,O=C(c1csnn1)N1CCC2(CC1)CN(c1ncccn1)C2,> 20 µM
13,CN(C)C(=O)c1ccc(-c2ccc3ncnc(N4CCOCC4)c3c2)cc1,> 20 µM
14,Cc1nc2cnc(N3CCOCC3)nc2n(CCc2ccccc2)c1=O,> 20 µM
15,Cc1cnc(CNc2ccnc(-c3cccc(C#N)c3)n2)cn1,> 20 µM
16,CC(C)NC(=O)N1CCCC2(CCN(C(=O)c3cccc(F)c3)CC2)C1,> 20 µM
17,COc1ncc2nc(-c3cn(C)c4ccccc34)c(=O)n(CCc3ccccc3)c2n1,> 20 µM
18,N#Cc1ccc(CN2CC3(CCN(C(=O)c4cccc(F)c4)CC3)C2)cc1,> 20 µM
19,CC(C)NC(=O)N1CC[C@@]2(CCCN(C(=O)c3cccc(F)c3)C2)C1,> 20 µM
20,COc1ccc(C(=O)N2CCC3(CC2)CCN(c2ccccc2)CC3)cc1,> 20 µM
